In one experiment the target is GABRA1. Briefly: pooled miR-30 sensor sort-seq; sequence = guide strand. The conditions noted are these: shRNA.
With TTAGTGAAATAGTTTACTGTGG, the sensor-assay potency score (higher = more potent) is -0.522. TTGTATAAGCATAACTTCCAAA returned a sensor-assay potency score (higher = more potent) of -0.726. On to TTTCTTGTATCTTTGAACCATC, for which the sensor-assay potency score (higher = more potent) was -0.813. As to TTAACAACATTCCAACAGCTAA, the sensor-assay potency score (higher = more potent) is -1.39. In the case of TACTTGACTGGACAATTCCAGA, the sensor-assay potency score (higher = more potent) is -1.07.

With TTAGACGTGATCCATCTTCTGC, the sensor-assay potency score (higher = more potent) is -0.591. On the same count and under the same terms, to TTTATCTCTAAAACATCTGGGC belongs 0.106; to TTAAATATCTGTTAAACTCTAT, -0.0161; to TTGTCCAAGAAGGTCATACTGG, -0.186. The same measure, in the same setting: for ATTGTCATAACCATCTAGGAGT the value was -0.817; for TTACACGCTCTCCCAATCCTGG, -1.04; for TACTGTGGCAAACTCAATCAGA, -0.32.

A further experiment concerns the target GABRB2. Described as above. The conditions noted are these: shRNA.
As to TTAAAGCTGAGGGATAACCTGG, the sensor-assay potency score (higher = more potent) is -0.689. TTTCAGGAGTCTATCCACCGTC showed a sensor-assay potency score (higher = more potent) of -0.228. For TAGGCTAGCATTGTGCTTCTGG, the sensor-assay potency score (higher = more potent) was 0.754. Regarding TTAACCAGCGACATATTACTAG, the sensor-assay potency score (higher = more potent) was -0.576. TATCTCTCCAGGCTTGTTGAAA returned a sensor-assay potency score (higher = more potent) of -1.12. Same read-out and setting: to TATTACATTATAGGACAGCCTC belongs -0.766. The sequence TTTCTCTTAAGCTTAAAGCTGA gave a sensor-assay potency score (higher = more potent) of -0.0649.

In turn, TTCAGGAGTCTATCCACCGTCT gave a sensor-assay potency score (higher = more potent) of 0.156. As for TTATCGTTCAGGAAATAGGTAT, the sensor-assay potency score (higher = more potent) was -0.408. As to TACATTATAGGACAGCCTCTTA, the sensor-assay potency score (higher = more potent) was -0.982. In the case of TCTGAGTCCATAAAGGACGGTG, the sensor-assay potency score (higher = more potent) was -0.531. Turning to TCAGAAACCATATCGATGCTGG, the sensor-assay potency score (higher = more potent) was determined as 0.313. As for TTGTTGAAAGTACATTGTCAAG, the sensor-assay potency score (higher = more potent) was -1.79. For the sequence TCTACAATAGAGAACTGTGGAA, the sensor-assay potency score (higher = more potent) is -0.939. For TCATAGGCTAGCATTGTGCTTC, the sensor-assay potency score (higher = more potent) was -0.299. Take TTAATCCAGAAGGAGACCCAGG: the sensor-assay potency score (higher = more potent) was -0.469.

Sequence TTACATTATAGGACAGCCTCTT registered a sensor-assay potency score (higher = more potent) of -0.0422. In turn, TTGCGCCACATGTCGTTCCAGA displayed a sensor-assay potency score (higher = more potent) of -0.912. Take TTTGTAATCTACAATAGAGAAC: the sensor-assay potency score (higher = more potent) was -1.05.

With TGAAGCATCGTAATTAATCCAG, the sensor-assay potency score (higher = more potent) is -0.467. Sequence TAATCTACAATAGAGAACTGTG registered a sensor-assay potency score (higher = more potent) of -0.184. Same read-out and setting: to TGAAAGTACATTGTCAAGGTAT belongs 0.245.

The next experiment deals with GABRP. Described as above. Particulars: shRNA.
The sequence TTGATGATATTAGTAATACTGA displayed a sensor-assay potency score (higher = more potent) of -0.994. The sequence TTACATGCAACAGTTGTCGTGA came in with a sensor-assay potency score (higher = more potent) of 0.789. Consider TTCATTGTCAAGTCACTGTAGT, for which the sensor-assay potency score (higher = more potent) turned out to be 0.147. For TTACTCTCTGAAATGCTAGAGA, the sensor-assay potency score (higher = more potent) is -0.589. With TACATCATTATCTTGTCCTGTT, the sensor-assay potency score (higher = more potent) was found to be 0.716.

ATAGTGATCAACATTACTGGGG registered a sensor-assay potency score (higher = more potent) of 0.527.
Further: reference of the scale not given here.
